Screening results: PubChem BioAssay, several laboratories
BioA inh – BioA (M. tuberculosis) enzyme inhibition; purified M. tuberculosis BioA enzyme, plate reader; inhibition, % at 9.99 µM; 360,000 compounds, 0.096% hits; in the data active = inhibition above about 40%; inconclusive = no clear call, values can overlap the other calls
GDH-TPI counter-1 – counter-screen for M. tuberculosis FBA inhibitors: GDH-TPI coupled enzymes. GDH-TPI coupled enzyme counterscreen, NADH absorbance. 360,000 compounds, 1.2% hits. inhibition, % at 4.8 µM. AID 588335; in the data active = inhibition above about 30%
FadD28 binding – M. tuberculosis FadD28 bisubstrate binding inhibition; FadD28 bisubstrate probe binding, fluorescence polarization; inhibition, % at 12.5 µM; 360,000 compounds, 0.22% hits; AID 588549; in the data active = inhibition above about 8.5%, passing the limit was not always enough; inconclusive = no clear call, values can overlap the other calls
Rv3671c inh – Rv3671c (M. tuberculosis) protease inhibition | P9WHR9 | inhibition, % at 5.96 µM | 320,000 compounds, 0.048% hits | AID 2606; in the data active = inhibition above about 38%;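 note: extracellular domain of Rv3671c used as enzyme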
Target sequence (P9WHR9 whole entry, looked up, the tested form may be a part): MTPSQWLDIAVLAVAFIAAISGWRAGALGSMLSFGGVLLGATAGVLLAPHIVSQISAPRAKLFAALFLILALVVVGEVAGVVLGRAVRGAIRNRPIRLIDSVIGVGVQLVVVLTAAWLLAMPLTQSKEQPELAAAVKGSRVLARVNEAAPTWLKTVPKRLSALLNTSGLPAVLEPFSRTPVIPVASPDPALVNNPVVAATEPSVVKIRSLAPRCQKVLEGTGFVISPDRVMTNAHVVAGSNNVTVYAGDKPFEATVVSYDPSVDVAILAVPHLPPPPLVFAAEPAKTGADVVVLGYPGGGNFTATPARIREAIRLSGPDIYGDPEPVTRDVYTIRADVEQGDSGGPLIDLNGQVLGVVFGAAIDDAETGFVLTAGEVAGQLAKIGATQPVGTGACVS
Mtb FBA inh – Mtb fructose-bisphosphate aldolase inhibition; 360,000 compounds, 2.3% hits; purified M. tuberculosis FBA, fluorescence read-out; AID 588726; inhibition, % at 1 µM
Target sequence (P9WQA3 whole entry, looked up): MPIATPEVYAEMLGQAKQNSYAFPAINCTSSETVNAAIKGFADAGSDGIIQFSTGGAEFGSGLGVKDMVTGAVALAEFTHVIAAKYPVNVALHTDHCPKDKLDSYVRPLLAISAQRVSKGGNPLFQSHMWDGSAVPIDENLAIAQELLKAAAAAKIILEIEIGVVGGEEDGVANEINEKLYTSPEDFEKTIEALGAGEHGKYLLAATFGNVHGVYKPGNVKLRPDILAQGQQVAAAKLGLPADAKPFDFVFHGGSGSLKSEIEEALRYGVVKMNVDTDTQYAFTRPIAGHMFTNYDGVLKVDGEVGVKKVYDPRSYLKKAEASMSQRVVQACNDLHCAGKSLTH
Mtb FBA confirm – confirmation of M. tuberculosis fructose-bisphosphate aldolase inhibitors. AID 651616. inhibition, % at 1 µM. shares compounds with Mtb FBA inh. 5,600 compounds, 78% hits. purified M. tuberculosis FBA, fluorescence read-out
GDH-TPI counter-2 – counter-screen for M. tuberculosis FBA inhibitors: GDH-TPI coupled enzyme inhibition; shares compounds with Mtb FBA inh; GDH-TPI coupled enzyme counterscreen, fluorescence; inhibition, % at 1 µM; 5,600 compounds, 81% hits; in the data active = inhibition above about 10%
Of the large screens only hits and unclear results are named; the others gave an inactive call (follow-up assays come after a bar, where shown). In the library only some 3% were active in any assay of this set; here they are far more common. Cut-off read from the data, not from the text of the source, unless noted: active = inhibition above about 27%; inactive = the rest.

Cc1nn(-c2ccccc2)c2sc(C(=O)NC3CCCCC3)cc12	none
CC(=O)CSc1nc(-c2ccccc2)c(-c2ccccc2)o1	Mtb FBA inh 50 | Mtb FBA confirm 61 | GDH-TPI counter-2 44
CC(=O)C1=CN(Cc2ccccc2)CCC1=O	none (no result: Rv3671c inh)
O=C(N/N=C/c1cc2ccccc2nc1Cl)/C(=C/c1cccs1)NC(=O)c1ccccc1	none
O=C(C[C@@H]1CC[C@H]2[C@@H](COC[C@@H](O)CN2Cc2ccc3c(c2)OCO3)O1)Nc1ccccc1	none (no result: GDH-TPI counter-1, FadD28 binding, Rv3671c inh, Mtb FBA inh)
O=C1NC(=O)c2cc(NC(=O)C3CCCCC3)ccc21	Mtb FBA inh 43.9 | Mtb FBA confirm 132.3 | GDH-TPI counter-2 88.5
Cc1ccc(CN2CCSc3ccc(C(=O)NCc4cccnc4)cc32)cc1	Mtb FBA inh 69 | Mtb FBA confirm inactive | GDH-TPI counter-2 23
COc1cccc(-c2cn(CC[C@H]3CC[C@H](NC(C)=O)[C@H](CO)O3)nn2)c1	none (no result: GDH-TPI counter-1, FadD28 binding, Rv3671c inh, Mtb FBA inh)
Cc1ccc(-c2nc(C(=O)NCCCN3CCOCC3)cc3c2[nH]c2ccccc23)cc1	none
CC[C@]12c3[nH]c4cc(-c5ccco5)ccc4c3CCN1C(=O)[C@@H](CC(=O)NC(C)(C)C)C[C@@H]2C(=O)N1CCN(C(=O)C2CC2)CC1	Mtb FBA inh 27 (no result: Rv3671c inh) | Mtb FBA confirm 63 | GDH-TPI counter-2 52
O=C(NCc1ccc(F)cc1)Nc1ccc(Cl)cc1	none
CCOC(=O)c1cc(-c2cccc(C(F)(F)F)c2)nc2nc(SC)[nH]c(=O)c12	none (no result: BioA inh)
Cc1c(C)c2ccc(OCC(=O)NC3CCN(Cc4ccccc4)CC3)cc2oc1=O	Mtb FBA inh 39 | Mtb FBA confirm 50 | GDH-TPI counter-2 39
Cc1cc(OC(C)C(=O)NCC2CCC(C(=O)O)CC2)c2c3c(c(=O)oc2c1)CCC3 (stereo unspecified)	none
COc1ccc(NC(=O)CC2C(=O)N(C)C(=S)N2Cc2ccc3c(c2)OCO3)cc1 (stereo unspecified)	Mtb FBA inh 80 (no result: BioA inh) | Mtb FBA confirm 39 | GDH-TPI counter-2 33
CCC1(C)Cc2ccccc2-c2nc3n(c(=O)c21)CC(C(=O)O)S3 (stereo unspecified)	Mtb FBA inh 39 | Mtb FBA confirm inactive | GDH-TPI counter-2 inactive
N#C/C(=C\c1c(Oc2ccccc2Cl)nc2ccccn2c1=O)C(=O)NC1CCS(=O)(=O)C1 (stereo unspecified)	none
O=C(O)CCc1ccc(-c2ccccc2)n1CC1CCCO1 (stereo unspecified)	Mtb FBA inh 37 | Mtb FBA confirm 133 | GDH-TPI counter-2 119
CCOc1ccc(/C=C2/SC(=S)N(C(C(=O)O)c3ccccc3)C2=O)cc1OCC (stereo unspecified)	none (no result: BioA inh, Rv3671c inh)
COc1ccc(-c2c(C#Cc3ccsc3)c3cc(-c4ccc(OC)nc4)ccc3n2C)cc1	none
COc1ccc2cc(C(=O)CS(=O)(=O)c3ccccc3)c(=O)oc2c1	Mtb FBA inh 57 | Mtb FBA confirm 56 | GDH-TPI counter-2 46
N#CCCN(C(=O)COC(=O)/C=C/c1cccs1)c1ccccc1	none
C[C@@H]1CCCCO[C@H](CN(C)C(=O)Nc2ccc(F)cc2)[C@@H](C)CN([C@@H](C)CO)C(=O)c2cc(NS(=O)(=O)c3ccc(Cl)cc3)ccc2O1	none (no result: GDH-TPI counter-1, FadD28 binding, Rv3671c inh, Mtb FBA inh)
CCOc1ccc(-c2cc(C(=O)NCCCN3CCCC3)c3ccccc3n2)cc1	Mtb FBA inh 27.9 | Mtb FBA confirm inactive | GDH-TPI counter-2 16.0
Cc1cc2cc(C)c(NCCNC(=O)c3ccccc3Cl)nc2cc1C	none
COc1cccc2c3c(c(C)nc12)CC(C)O3 (stereo unspecified)	Mtb FBA inh 40 | Mtb FBA confirm 106 | GDH-TPI counter-2 75
COCC(C)NC(=O)c1ccccc1OC(C)=O (stereo unspecified)	Mtb FBA inh 34.8 | Mtb FBA confirm 42.2 | GDH-TPI counter-2 37.5
O=C(c1cc2c(=O)n3ccccc3nc2s1)N1CCN(Cc2ccccc2)CC1	Mtb FBA inh 105.3 | Mtb FBA confirm inactive | GDH-TPI counter-2 inactive
Cc1nc2scc(C)n2c(=O)c1S(=O)(=O)NCc1ccccc1Cl	Mtb FBA inh 34 | Mtb FBA confirm 180 | GDH-TPI counter-2 132
COc1ccc(-c2cc3nc(-c4ccccc4)cc(N4CCN(C(=O)c5ccoc5)CC4)n3n2)cc1	Mtb FBA inh 56 (no result: Rv3671c inh) | Mtb FBA confirm 48 | GDH-TPI counter-2 36
COc1ccc(NC(=O)C2CCCO2)cc1 (stereo unspecified)	none
COc1ccc(CC2=NCCc3cc(OC)c(OC)cc32)cc1OC	Mtb FBA inh 94 (no result: Rv3671c inh) | Mtb FBA confirm active | GDH-TPI counter-2 157
CCc1nc(N2CCN(C(C)=O)CC2)c(C#N)c2c1COC(C)(C)C2	Mtb FBA inh 36.0 (no result: BioA inh) | Mtb FBA confirm inactive | GDH-TPI counter-2 inactive
Fc1ccc(-c2cc(C(F)(F)F)n3ncnc3n2)cc1	Mtb FBA inh 85 (no result: BioA inh) | Mtb FBA confirm 130 | GDH-TPI counter-2 129
CSc1ccc(C2NC(=O)c3ccccc3N2)cc1 (stereo unspecified)	Mtb FBA inh 48.2 | Mtb FBA confirm inactive | GDH-TPI counter-2 16.0
CC(C)C[C@H](NC(=O)c1cc2cc(Cl)ccc2n1C)C(=O)N1CCC[C@H]1C(=O)O	none
C[C@]12c3[nH]c4cc(-c5ccco5)ccc4c3CCN1C(=O)[C@@H](CC(=O)NCCc1ccccn1)C[C@@H]2C(=O)N1CCCCC1	Mtb FBA inh 43 (no result: Rv3671c inh) | Mtb FBA confirm 68 | GDH-TPI counter-2 47
Cc1ccc(S(=O)(=O)N(C)C[C@@H]2Oc3c(NC(=O)Nc4ccc5c(c4)OCO5)cccc3C(=O)N([C@@H](C)CO)C[C@@H]2C)cc1	none (no result: GDH-TPI counter-1, FadD28 binding, Rv3671c inh, Mtb FBA inh)
COc1ccc2c(c1)cc(C(=O)N[C@@H](CCSC)C(=O)N1CCC[C@H]1C(=O)O)n2C	Mtb FBA inh 111 | Mtb FBA confirm inactive | GDH-TPI counter-2 inactive
CC(C)Cc1nc(N2CCOCC2)c(C#N)c2c1COC(C)(C)C2	Mtb FBA inh 36.5 | Mtb FBA confirm inactive | GDH-TPI counter-2 inactive
Cc1nc2scc(C)n2c(=O)c1S(=O)(=O)NCC1CCN(Cc2ccc(F)cc2)CC1	Mtb FBA inh 32 | Mtb FBA confirm 121 | GDH-TPI counter-2 90
CCCC#Cc1cnc2c(c1)C(=O)N([C@@H](C)CO)C[C@@H](C)[C@@H](CN(C)C(=O)C1CCC1)O2	none (no result: GDH-TPI counter-1, FadD28 binding, Rv3671c inh, Mtb FBA inh)
O=C(CSc1nc2scc(-c3ccccc3)c2c(=O)[nH]1)Nc1ccccc1	Mtb FBA inh 33.3 | Mtb FBA confirm inactive | GDH-TPI counter-2 inactive
CCCc1cc(=O)oc2cc(OCC(=O)NCC(O)c3ccccc3)ccc12 (stereo unspecified)	none
CCOc1ccc(NC(=O)CN(C)C(=O)c2cc(-c3ccc(OC)cc3)nc3ccccc23)cc1OCC	Mtb FBA inh 27.6 (no result: BioA inh) | Mtb FBA confirm 50.6 | GDH-TPI counter-2 38.6
CO[C@@H]1CN(C)C(=O)c2cc(NS(C)(=O)=O)ccc2OC[C@@H](C)N(Cc2ccccc2)C[C@H]1C	none (no result: GDH-TPI counter-1, FadD28 binding, Rv3671c inh, Mtb FBA inh)
